Experimental data taken from PubChem BioAssay (EPA / NIEHS).
Inconclusive results are not listed. Active and inactive are the calls of the source. Rule for the calls: active = hit-call score of the fitted dose curve at least 0.9, where 1 is the maximum; inconclusive = response in the unintended direction; inactive = score below 0.9.

read-out: Cytochrome P450 2C19 (Homo sapiens) (UniProt P33261); test: CLD_CYP2C19_6hr: CellzDirect (CLD) Gene Expression Assay for xenobiotic metabolism (CYP2C19) at 6 hours (AID 2283678)
Procedure: CLD_6hr is a cell-based, multiplexed-readout assay that uses hepatocyte, a human liver primary cell, with measurements taken at 6 hours after chemical dosing in a 96-well plate.CLD_CYP2C19_6hr is one of 16 assay component(s) measured or calculated from the CLD_6hr assay. It is designed to make measurements of mRNA induction, a form of inducible reporter, as detected with chemiluminescence signals by Quantitative Nuclease Protection Assay (qNPA) technology.Data from the assay component CLD_CYP2C19_6hr was analyzed at the endpoint, CLD_CYP2C19_6hr, in the positive analysis fitting direction relative to DMSO as the negative control and baseline of activity. Using a type of inducible reporter, gain-of-signal activity can be used to understand changes in the reporter gene as they relate to the gene CYP2C19. Furthermore, this assay endpoint can be referred to as a primary readout. To generalize the intended target to other relatable targets, this assay endpoint is annotated to the cyp intended target family, where subfamily is xenobiotic metabolism.
Human hepatocyte cultures were treated daily for two consecutive days with fresh dosing solutions containing appropriate concentrations of the 320 ToxCast chemicals (chemical identities were blinded to CellzDirect and other ToxCast collaborators), vehicle control (0.2% DMSO), and positive control inducers as summarized in Table 1. Due to the large number of treatment groups and chemicals examined, the ToxCast chemicals were divided into two groups (spanning two independent cultures of hepatocytes from separate donor preparations (Hu778: ToxCast plates 1 and 2; Hu776: ToxCast plates 3 and 4). Each preparation of human hepatocyte cultures was treated with respective vehicle control, medium only control, set of six positive controls/reference chemicals for the five hepatic receptor pathways, and a subset of eight of the ToxCast chemicals (indoxacarb, pyrithiobac-sodium, norflurazon, cyhalofop-butyl, methomyl, thiram, acetochlor, and propiconazole). These replicate data, coupled with internal replicates designed within the blinded ToxCast chemical library, provided additional data to evaluate interindividual differences between hepatocyte preparations and their potential impact on chemical profiles.Cell morphology and integrity were evaluated using phase-contrast microscopy as an indicator of hepatocyte cell health (Tyson & Green, 1987). Cultures for each treatment group (i.e., media, vehicle [0.2% DMSO], positive control inducers [multiple concentrations], and the ToxCast chemicals [multiple concentrations]) were observed and cell morphology was assessed relative to vehicle control cultures at each harvest time point (0, 6, 24, or 48 h). […] Images were evaluated at the conclusion of the study to assess changes in cell integrity and account for the effects of chemical exposure on uncharacteristic changes in concentration-dependent gene expression profiles. The results from these determinations of apparent cytotoxicity were annotated (yes/no) alongside the corresponding qNPA data for reference.At the conclusion of each treatment period, hepatocyte cultures (96-well) were washed with 1 volume of HBSS, lysed by addition of 25 ul ArrayPlate lysis buffer (HTG, Tucson, AZ), and 70 ul/well of Denaturation Oil, denatured by incubation at 95C for 10 min, and frozen at approximately -70C until analysis by nuclease protection assay (qNPA) (Roberts et al., 2007). For qNPA analysis, cell lysates were thawed at 50C for approximately 30 min, qNPA probes were added, and samples were incubated at 95C for 10 min to begin the detection process by denaturing the target RNA, dissociating the duplexes and secondary structure hybridization. At the conclusion of the hybridization period, S1 nuclease reagent was added to each sample to digest all nonprotected nucleotides at 50C for 60-90 min. […]

Sequence of Cytochrome P450 2C19 (Homo sapiens) (P33261 whole entry, looked up): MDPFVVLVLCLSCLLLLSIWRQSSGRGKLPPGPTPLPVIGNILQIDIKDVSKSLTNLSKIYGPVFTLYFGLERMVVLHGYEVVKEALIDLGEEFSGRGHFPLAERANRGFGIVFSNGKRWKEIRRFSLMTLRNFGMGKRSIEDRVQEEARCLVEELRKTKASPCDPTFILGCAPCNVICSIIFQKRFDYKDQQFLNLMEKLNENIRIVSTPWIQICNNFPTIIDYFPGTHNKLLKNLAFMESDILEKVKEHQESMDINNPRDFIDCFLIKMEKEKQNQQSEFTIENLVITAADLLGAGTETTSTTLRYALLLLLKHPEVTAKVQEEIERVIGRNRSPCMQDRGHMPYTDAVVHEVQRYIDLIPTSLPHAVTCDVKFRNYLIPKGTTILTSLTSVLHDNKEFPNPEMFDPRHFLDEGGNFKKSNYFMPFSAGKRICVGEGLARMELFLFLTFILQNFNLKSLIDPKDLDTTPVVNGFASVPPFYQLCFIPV

Row | Compound | outcome
1 | CCCCC(CC)COC(=O)c1ccccc1C(=O)O (centres undefined) | inactive
2 | CCCOC(=O)NCCCN(C)C | inactive
3 | OB(O)O | inactive
4 | COC(=O)CSc1cc(N=c2sc(=O)n3n2CCCC3)c(F)cc1Cl | inactive
5 | COCCO | inactive
6 | COC(=O)c1ccc(CNS(C)(=O)=O)cc1S(=O)(=O)NC(=O)Nc1nc(OC)cc(OC)n1 | inactive
7 | COC(=O)c1ccccc1S(=O)(=O)NC(=O)Nc1nc(OC(F)F)cc(OC(F)F)n1 | inactive
8 | COC(=O)c1ccccc1C(=O)O | inactive
9 | CCCCCOC(=O)COc1cc(N2C(=O)C3=C(CCCC3)C2=O)c(F)cc1Cl | inactive
10 | CCOC(=O)NCCOc1ccc(Oc2ccccc2)cc1 | inactive
11 | CC1(C)C(C=C(Cl)Cl)C1C(=O)OCc1cccc(Oc2ccccc2)c1 (centres undefined) | inactive
12 | c1ccc(Nc2ccccc2)cc1 | inactive
13 | O=C(O)C1(C(=O)Nc2ccc(Cl)cc2Cl)CC1 | inactive
14 | C#CCOC(=O)[C@@H](C)Oc1ccc(Oc2ncc(Cl)cc2F)cc1 | inactive
15 | CCCCCCC(C)OC(=O)COc1nc(F)c(Cl)c(N)c1Cl (centres undefined) | inactive
16 | CCCOC(=O)c1ccc(C(=O)OCCC)nc1 | inactive
17 | COC(=O)c1ccc(I)cc1S(=O)(=O)NC(=O)Nc1nc(C)nc(OC)n1 | inactive
18 | c1ccc2[nH]c(-c3cscn3)nc2c1 | inactive
19 | CCCCOC(=O)[C@@H](C)Oc1ccc(Oc2ccc(C(F)(F)F)cn2)cc1 | inactive
20 | COc1c(Cl)ccc(Cl)c1C(=O)O | inactive
21 | CCC(C)OC(=O)N1CCCCC1CCO (centres undefined) | inactive
22 | CCCN(CCC)C(=O)SCC | inactive
23 | COc1nc(C)nc(NC(=O)NS(=O)(=O)c2ccccc2OCCCl)n1 | inactive
24 | COC(=O)c1cccc(C)c1S(=O)(=O)NC(=O)Nc1nc(OCC(F)(F)F)nc(N(C)C)n1 | inactive
